ERG-DNA inh = qHTS for Small Molecule Inhibitors of the ERG Ets/DNA interaction | Potency, µM (highest dose often 76.9 µM), without a hit: top-dose FP activity, negative = inhibition, hits mostly inhibitors | Transcriptional regulator ERG (Homo sapiens), P11308 | fluorescence polarization, His-ERG Ets domain / labelled DNA | 370,000 compounds, 0.028% hits; active = well fitted inhibition curve with a large enough effect in the polarisation, with a control signal flat; inconclusive = small, poorly fitted or top-dose-only effect, or effect the other way, or a change in a side signal; inactive = no such curve, though single readings can be large or run the other way; the % refers to the polarisation;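 also: polarization taken with two DNA probes labelled with fluorescein and Texas red; potency is read from the fitted curve at half-maximal effect; % of control where 0% means no effect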
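His-tagged ERG Ets domain (1 uM in the protein solution; 300mM KCl, 50mM Tris-HCl, 1mM EDTA, 1mM DTT, pH 7.5) received compound, then a probe mix of 5 nM fluorescein-DNA and 100nM Texas-615-DNA. Fluorescence polarization was read for both dyes.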
Integrin act MD = qHTS for Activators of Integrin-Mediated Alleviation for Muscular Dystrophy; alpha7betagal myoblasts, beta-gal FDG fluorescence, 48 h; 350,000 compounds, 0.064% hits; AID 624291, 2012; Potency, µM (highest dose often 38.3 µM), for inactives: at the highest dose activation, usual class: activators;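 also: potency is read from the fitted curve at half-maximal effect; 100% = response of the positive control SU9516; nearly all actives have a fitted effect of over 60% in size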
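Alpha7betagal+/- myoblasts (passage 13) were plated 16-24 hr, then exposed to compounds (1:260 dilution of DMSO stock) for 48 hours at 37C. After MPER lysis, β-galactosidase reporter activity was read as FDG fluorescence (ex 480/em 540) after 30 minutes.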
RORg inh = qHTS for inhibitors of ROR gamma transcriptional activity. Drosophila S2 Gal4-RORgamma UAS-luciferase reporter, 20 h. Potency, µM (series often up to 53.6 µM), inactives show at the highest dose activity change, negative = inhibition, hits mostly inhibitors. 310,000 compounds, 5.4% hits; also: potency is read from the fitted curve at half-maximal effect; % is scaled to controls: 0 for no effect and ±100 for the full control effect; nearly all actives have a fitted effect of over 60% in size
Target sequence (P51450 whole entry, looked up, the tested form may be a part): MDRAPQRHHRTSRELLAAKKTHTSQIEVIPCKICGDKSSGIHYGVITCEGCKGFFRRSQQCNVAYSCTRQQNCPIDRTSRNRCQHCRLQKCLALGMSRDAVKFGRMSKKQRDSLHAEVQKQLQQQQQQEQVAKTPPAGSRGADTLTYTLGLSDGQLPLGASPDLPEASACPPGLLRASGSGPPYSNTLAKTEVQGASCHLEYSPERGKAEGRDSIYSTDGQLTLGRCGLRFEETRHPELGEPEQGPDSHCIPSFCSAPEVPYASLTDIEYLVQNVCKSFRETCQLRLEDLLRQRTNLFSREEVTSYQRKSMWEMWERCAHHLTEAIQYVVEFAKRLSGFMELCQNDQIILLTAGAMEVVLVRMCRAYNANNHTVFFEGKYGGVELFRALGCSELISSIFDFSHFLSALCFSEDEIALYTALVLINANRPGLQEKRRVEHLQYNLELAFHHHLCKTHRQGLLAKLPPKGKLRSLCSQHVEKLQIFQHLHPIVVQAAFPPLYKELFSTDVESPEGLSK
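Stably transfected Drosophila Schneider cells are the test system, with ROR gamma fused to Gal4 and luciferase under UAS control; luminescence is read after 20 hr of 700 uM copper sulfate induction at ambient temperature.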
VP16 counter = VP16 counterscreen qHTS for inhibitors of ROR gamma transcriptional activity. Drosophila S2 Gal4-VP16 UAS-luciferase, luminescence, 20 h. Potency, µM (highest dose often 53.6 µM), inactives show at the highest dose activity, negative = inhibition, hits mostly inhibitors. 310,000 compounds, 3.5% hits. AID 2546, 2010;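 also: Gal4-VP16 expression switched on by copper sulfate through the metallothionein promoter; potency is read from the fitted curve at half-maximal effect; % is scaled to controls: 0 for no effect and ±100 for the full control effect; nearly all actives have a fitted effect of over 50% in size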
Giardia killer = Small Molecules that selectively kill Giardia lamblia: qHTS; Giardia lamblia trophozoite viability; activity change, % at 7.66 µM, hits read low; 340,000 compounds, 0.15% hits; AID 540267, 2011; in the data active = activity change below about -80%; inconclusive = between about -30% and that limit;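 also: parasites exposed to compound for two days anaerobically before the ATP read; % is scaled to controls: 0 for no effect and ±100 for the full control effect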
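Luminescence from cellular ATP indicates surviving trophozoites (100 cells/well) following 48 hrs anaerobic compound treatment at 37 deg C; signal develops 15-30 min at room temperature.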
* hit, by the source's call; ? = inconclusive; / = no result given; [ ] = dose if it differs, or a comment. Shown is part of a subset that was picked to be rich in hits. Unless noted, calls follow the shape of the dose curve; as a rule, active = well fitted curve in the direction sought with a large enough effect; inconclusive = small, poorly fitted or top-dose-only effect, or another doubt; inactive = no such curve, though single readings can be large; an effect the other way counts as inactive or inconclusive.

SMILES	ERG-DNA inh	Integrin act MD	RORg inh	VP16 counter	Giardia killer
COc1c[nH]n(C2CCCCC2)c(=O)c1=O	-7%	-11%[7.66 µM]	20µM*	?	-12
CCC(=O)NC(c1ccc([N+](=O)[O-])cc1)c1c(O)ccc2ccccc12 (stereo not drawn)	-8%	-14%	?	11µM*	-2
Cc1ccccc1OCC(=O)N(CC(C)C)c1c(N)n(CC(C)C)c(=O)[nH]c1=O	-6%	-39%	15%	-6%	-17
CCOC(=O)[C@@H]1[C@H]2COc3ccc(Br)cc3[C@@H]2N2C(=O)N(c3cccc(F)c3)C(=O)[C@@]12C	-12%	-5%	18µM*	4%	-1
Cc1cc(Br)cc2c(C(=O)NCC3CCCO3)cc(-c3ccccc3)nc12 (stereo not drawn)	-2%	1%	?	-2%	17
CCN(CC(=O)NCCc1ccc(S(N)(=O)=O)cc1)Cc1nc2ccccc2c(=O)[nH]1	1%	-9%	6.3µM*	20µM*	-2
CCc1ccc(/C=C2\SC(=S)N(CCCC(=O)Nc3ccccn3)C2=O)cc1	-3%	-50%	0.28µM*	1.4µM*	9
N#C/C(=C\c1cn(Cc2ccc(F)cc2)c2ccccc12)C(=O)NCc1ccco1	9%	-31%	?	11µM*	-8
COc1ccccc1N1CCN(S(=O)(=O)c2c(C)nc3sc(C)c(C)n3c2=O)CC1	1%	/	/	/	/
Cc1cccc(/C(N)=N/OC(=O)c2cccs2)c1	-10%	8%	8.9µM*	?	-10
COCC(=O)N1CCC[C@@]2(CCN(Cc3nccs3)C2)C1	/	/	0%	1%	/
Cc1cc(C)c(NC(=O)CN2C(=O)C3(SCC(=O)N3c3ccc(F)cc3)c3ccccc32)c(C)c1 (stereo not drawn)	-11%	/	/	/	/
O=[N+]([O-])c1cccc(/C=C/c2ccc3cccc(O)c3n2)c1	-1%	-20%	3.2µM*	4.5µM*	-2
O=C(N/N=C/c1c(O)ccc2ccccc12)c1[nH]ncc1Br	22%	?	2.5µM*	4.5µM*	7
S=C1NC[C@H](Cc2ccccc2)N1CCCCC1CCCCC1	9%	-30%	0.71µM*	5µM*	-8
CN(C)C(=O)C1C2NC(=S)N(c3ccc(Cl)cc3)C1(C)Oc1ccc(Cl)cc12 (stereo not drawn)	2%	14%	10µM*	?	5
COc1ccc(S(=O)(=O)Nc2ccc(-n3cnnn3)cc2)cc1Br	-23%	0%	/	/	-22
CN(C)c1ccc(C(C(=O)NC2CCCCC2)N(Cc2ccco2)C(=O)c2snc(C(N)=O)c2N)cc1 (stereo not drawn)	12%	-59%	23%	3%	13
CC(C)(C)OC(=O)N1CCC(c2c(C(=O)N3CCN(Cc4ccccc4)CC3)cnn2-c2cccc(Cl)c2)CC1	-16%	/	/	/	/
Cc1cc(N/N=C(/CCC(=O)O)C(=O)O)nc2ccccc12	4%	0%	-30%	4%	15
CCC(C)NC(=S)N1CCN(C(c2ccccc2)c2ccccc2)CC1 (stereo not drawn)	-1%	-23%	11µM*	?	10
COc1ccc(NC(=S)Nc2ccccn2)cc1	5%	2%	2.8µM*	7.1µM*	7
COc1ccc(/C(C)=N/NC(=S)Nc2cc(C)ccc2C)cc1	2%	6%	2.8µM*	11µM*	1
Cc1[nH]nc2c1-c1nc3ccccc3nc1C(C)(C)C2	-3%	-25%	4µM*	3.2µM*	0
CC1=NN(C(=O)c2ccc(Cn3cc(Br)c([N+](=O)[O-])n3)o2)C(O)(C(F)(F)F)C1 (stereo not drawn)	-14%	19%	4.5µM*	11µM*	-13
SMILES	ERG-DNA inh	Integrin act MD	RORg inh	VP16 counter	Giardia killer
N/C(Cc1ccc(Cl)cc1Cl)=N\OC(=O)c1cccs1	8%	13%	13µM*	?	1
Cc1nc(S/C(=C\c2ccc(OCc3ccccc3Cl)cc2)C(=O)O)n[nH]1	-7%	1%	1µM*	?	10
CCc1cc2c(N3CCCCC3)ncnc2s1	6%	-24%	?	35µM*	12
COc1cc(/C=C2/C(=O)c3cccc([N+](=O)[O-])c3C2=O)c(Br)cc1O	0%	-44%	?	35µM*	-5
CC(C)OCCCn1c(SCc2cccc(Br)c2)nc2c(sc3ccccc32)c1=O	-8%	/	/	/	/
COc1cc2[nH]c(=S)nc(NCc3ccccc3)c2cc1OC	-5%	-11%	7.1µM*	?	-22
O=C1C2C3C=CC(CNS(=O)(=O)c4ccccc4)(O3)C2C(=O)N1c1ccc(Cl)cc1 (stereo not drawn)	/	-8%	-106%	?	2
COc1ccc(CCN(C(=O)c2cccc(F)c2)C2CC(=O)N(c3ccc(OC)cc3)C2=O)cc1 (stereo not drawn)	-3%	-30%	6%	20%	-29
COc1ccccc1-c1nnc(NC(=O)c2ccccc2F)o1	4%	-13%	2µM*	2.8µM*	?
COc1ccc(-n2nc([N+](=O)[O-])c(=NCCc3ccc(OC)c(OC)c3)n2O)cc1	12%	-19%	4%[10 µM]	-9%	-94*
Cc1cc2nc3c(=O)[nH]c(=O)nc-3n(C[C@H](O)[C@H](O)[C@H](O)COP(=O)(O)OP(=O)(O)OC[C@H]3O[C@@H](n4cnc5c(N)ncnc54)[C@H](O)[C@@H]3O)c2cc1C	/	/	35%	1%	/
COc1ccc(-c2nc(CN3CCC(C(=O)NCC4CCCO4)CC3)c(C)o2)cc1OC (stereo not drawn)	4%	-34%	1%	-12%	14
Cc1ccc(-n2cc(-c3ccccc3)c3c(NN4CCOCC4)ncnc32)cc1	10%	9%	?	?	-22
O=C1c2ccccc2C(=O)N1Nc1ccccc1	5%	-5%	8%	1%	6
CCCCCCn1c(SCC(=O)c2c(N)n(C)c(=O)n(C)c2=O)nc2ccccc21	4%	-16%	-15%	14%	-5
CC(C)(C)OC(=O)NCCCC[C@H](NC(=O)c1[nH]cnc1C(=O)Nc1ccc(Cl)cc1)C(=O)OC(C)(C)C	-4%	-45%	?	?	-3
COc1ccc(NC(=O)c2ccc(-c3nn(C)c(=O)c4ccccc34)cc2)cc1C(N)=O	-7%	35%	-15%	-11%	10
COc1ccc(-c2nn(-c3ccc(C)c(Cl)c3)c3c2cnc2cc(OC)c(OC)cc23)cc1	-5%	/	/	/	/
COc1ccc(-n2nc3c(N4CCCC(C(=O)NCc5cccc(F)c5)C4)nnc(C)c3c2C)cc1 (stereo not drawn)	12%	/	/	/	/
Cc1ccc(Cl)cc1NC(=S)NCCCSC1CCCCC1	2%	7%	2µM*	?	-12
Cc1ccc(C(=O)NCCc2nnc3ccc(NCc4ccc5c(c4)OCO5)nn23)cc1	-8%	3%	-13%	-1%	-11
CCN1CCN(C(c2cccs2)C(C)NC(=S)NC2CCCCC2)CC1 (stereo not drawn)	-12%	8%	-44%	3%	-11
Cc1cc(C(=O)CSc2nnc(-c3ccco3)o2)c(C)n1Cc1ccco1	-6%	-22%	13%	9%	-15
O=C(O)C1NCCN(C(=O)c2ccc3c(ccc4ccccc43)c2)C1C(=O)O (stereo not drawn)	/	/	-6%	-9%	/
CCOc1ccccc1NC(=O)CSc1nccn1Cc1ccc(F)cc1	0%	/	/	/	/
Fc1ccccc1Cn1c(-c2ccccc2)nc2ccccc21	8%	/	/	/	/
CSCC[C@H](NC(=O)[C@H](CC(C)C)NC(=O)CNC(=O)[C@H](Cc1ccc(O)cc1)NC(=O)[C@H](Cc1ccccc1)NC(=O)[C@H](CCC(N)=O)NC(=O)[C@H](CCC(N)=O)NC(=O)[C@@H]1CCCN1C(=O)[C@H](CCCCN)NC(=O)[C@@H]1CCCN1C(=O)[C@@H](N)CCCN=C(N)N)C(N)=O	/	/	9%	-3%	/
COC(=O)c1cc2c(ccc3ccccc32)oc1=O	11%	?	/	/	-5
